High-throughput results: PubChem, National Center for Advancing Translational Sciences (NCATS)
Rab9 promoter act: activators of Rab9 promoter; Huh7 Rab9 promoter-luciferase reporter, luminescence, 24 h; Potency, µM (highest dose often 9.22 µM), for inactives: top-dose activation, negative = inhibition, hits mostly activators; 320,000 tested, 2.8% active; AID 485297; further: % of control where 0% means no effect; nearly all actives have a fitted effect of over 60% in size
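Steps: seed 1500 Huh7 Rab9-luc cells per well, rest 2 h at 37 °C; add compound in DMSO; incubate 24 h; add luciferase reagent, 10 min ambient; read luminescence.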
ELG1 genotoxic: inducers of genotoxicity in HEK293T ELG1-luciferase cells; HEK293T ELG1-luciferase reporter, luminescence, 16 h; Potency, µM (top dose mostly 46 µM), without a hit: at the top dose activity change, positive = activation, actives largely listed as activators; 330,000 tested, 1.3% active; further: % of control where 0% means no effect; nearly all actives have a fitted effect of over 60% in size
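HEK293T cells expressing luciferase-tagged ELG1 were treated with compound or DMSO for 16 hr at 37°C. Luciferase activity was then read after 30 min with ONE-Glo at room temperature; rising signal flags genetic stress.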
SMN2 splice enh: enhancers of SMN2 splice variant expression; Potency, µM (doses to about 46.1 µM), without a hit: at the highest dose activity change, positive = activation, actives largely listed as activators; 210,000 tested, 2.8% active; AID 1458; HEK293 SMN2-luciferase splicing reporter, luminescence, 30-36 h; further: % of control where 0% means no effect; nearly all actives have a fitted effect of over 55% in size
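HEK293 cells carry an SMN2 […]–luciferase reporter in which exon 7 inclusion puts luciferase in frame. Cells were plated 10-12 h before compound addition, then incubated 30-36 h at 37C. ONE-Glo luminescence was read; sodium butyrate at 4.5 mM final served as control.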
NPC1 promoter act: activators of NPC1 promoter | Huh7 NPC1 promoter luciferase reporter, 24 h | Potency, µM (titrated, usually from 9.22 µM), for the others: at the highest dose activation, usual class: activators | 320,000 tested, 2.4% active; further: % of control where 0% means no effect; nearly all actives have a fitted effect of over 60% in size
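Compounds in DMSO were transferred onto Huh7 NPC1-luciferase reporter cells pre-incubated 2 h; after 24 h at 37 °C, Amplite reagent was dispensed and luminescence recorded 10 min later.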
FLuc counter: firefly luciferase modulation, counter-screen for miR-21 project. P08659. purified FLuc, Km substrates, luminescence inhibition. Potency, µM (series often up to 57.5 µM), without a hit: at the highest dose activity change, negative = inhibition, actives largely listed as inhibitors. 360,000 tested, 6.9% active;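 further: plate controls were vehicle for no effect and reference inhibitor for full effect; nearly all actives have a fitted effect of over 55% in size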
Target sequence (P08659 whole entry, looked up): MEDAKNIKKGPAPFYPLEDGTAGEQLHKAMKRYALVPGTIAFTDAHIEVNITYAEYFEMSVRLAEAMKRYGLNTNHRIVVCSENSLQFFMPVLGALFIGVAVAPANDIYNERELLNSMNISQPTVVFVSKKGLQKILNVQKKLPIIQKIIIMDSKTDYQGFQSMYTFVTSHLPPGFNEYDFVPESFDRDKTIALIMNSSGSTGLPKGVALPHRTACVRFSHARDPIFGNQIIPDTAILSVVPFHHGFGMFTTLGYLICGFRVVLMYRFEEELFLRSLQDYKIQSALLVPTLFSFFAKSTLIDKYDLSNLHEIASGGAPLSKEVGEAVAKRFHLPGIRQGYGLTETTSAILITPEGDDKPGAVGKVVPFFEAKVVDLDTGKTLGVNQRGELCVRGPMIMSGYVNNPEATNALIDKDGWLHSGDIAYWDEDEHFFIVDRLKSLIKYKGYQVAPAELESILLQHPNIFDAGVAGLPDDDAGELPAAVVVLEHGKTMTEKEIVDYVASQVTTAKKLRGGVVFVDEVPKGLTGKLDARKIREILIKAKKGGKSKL
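Biochemical qHTS of compounds, final roughly 60 µM downward over six points, against 10 nM purified firefly luciferase using Km concentrations of substrates (10 uM D-luciferin, 10 uM ATP) in Tris acetate pH 7.5 buffer; luminescence output.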
Numbers without * were called inactive; ? = inconclusive; . = not tested or not shown; [ ] = another dose, or the depositor's remark. Hits are enriched below; roughly 7.5% of the tested compounds scored in any of these assays. The call rests on the fitted dose curve; in most records, active means well fitted curve in the direction sought with a large enough effect; inconclusive means small, poorly fitted or top-dose-only effect, or another doubt; inactive means no such curve, though single readings can be large; an effect the other way counts as inactive or inconclusive. Potency means the concentration at half of the fitted maximal effect.

SMILES	Rab9 promoter act	ELG1 genotoxic	SMN2 splice enh	NPC1 promoter act	FLuc counter
CCC(=O)N1CCN(c2ccccc2NC(=O)Cc2ccccc2)CC1	-9%	2%	-16%	2%	-3%
O=C(N/N=C/c1ccsc1)c1cc2ccccc2o1	25%	9%	.	1%	?
CCN1C(=S)N[C@@H](c2cccc(F)c2)C(C(=O)OC)=C1C	-2%	2%	.	-3%	-1%
O=C(Nc1cnc2ccccc2c1)N1CCOCC1	25%	?	?	?	?
Cc1cccc(NC(=O)c2ccc(N3C(=O)C4CCCCC4C3=O)cc2)c1C (stereo not given)	-4%	3%	.	-3%	5%
Nc1ccc(-c2nc3cc(N)ccc3o2)cc1	0.63µM*	5.2µM*	.	0.4µM*	2.7µM*
Cc1cc(/C(N)=N/OC(=O)c2ccccc2Cl)no1	0.5µM*	?	.	1.1µM*	1.7µM*
Brc1ccc(-n2cnc(-c3ccccc3)c2)cc1	0.56µM*	?	.	1.4µM*	0.95µM*
COc1c(O)ccc(/C=N\NC(=O)c2ccc3c(c2)OCO3)c1[N+](=O)[O-]	0%	13%	.	4%	15µM*
COc1ccc(C(=O)Oc2ccc3oc(=O)sc3c2)cc1	10%	?	1%	-2%	11µM*
O=C(Cn1nnc(-c2cc(Cl)ccc2-n2cnnn2)n1)N1CCCc2ccccc21	-4%	-9%	-1%	-1%	0%
Cc1ccccc1-c1ccc(CN2CCN(C)C(CCO)C2)cc1 (stereo not given)	-2%	-1%	.	10%	-15%
Cc1cccc2c1-c1sc(C(=O)NCCCN3CCN(c4cccc(Cl)c4)CC3)cc1CO2	.	.	-1%	.	-5%
Cc1n[nH]c(C)c1S(=O)(=O)N1CCCC(C(=O)NCc2ccc(F)cc2)C1 (stereo not given)	-11%	0%	.	-1%	-2%
N#Cc1cn(N2CCCCC2)c(=O)[nH]c1=O	-3%	-2%	.	-5%	0%
O=C(NCCc1ccccc1)c1ccccc1NC(=O)C1CCCCC1C(=O)O (stereo not given)	2µM*	?	11µM*	?	?
COc1ccc(-c2cc(C(=O)OCC(=O)N(C)C)c3ccccc3n2)cc1	23%	-1%	?	4%	9.5µM*
COc1ccc(Cn2c(CO)cnc2SCc2ccc(C)cc2)cc1	.	.	.	.	17µM*
Cc1ccc(NC(=O)c2ccc3nc[nH]c3c2)c(O)c1	?	?	13µM*	3.2µM*	19µM*
Cn1cc(Br)c(C(=O)Nc2sc3c(c2C(N)=O)CCC3)n1	18%	12%	41%	22%	11µM*
Cc1cc(C)n2nc(-c3ccccc3)c(-c3ccccc3)c2n1	4%	-6%	.	0%	1%
Clc1ccccc1-c1nc(-c2ccncc2)no1	1.3µM*	10µM*	?	4µM*	6.7µM*
Cc1csc(NC(=O)c2sccc2C)n1	0.89µM*	?	.	1.8µM*	11µM*
CCOC(=O)/C(C#N)=C/c1c(N2CCN(c3cccc(Cl)c3)CC2)nc2c(C)cccn2c1=O	-3%	-5%	.	-1%	0%
COc1cccc(C(=O)Nc2cccc(C(C)=O)c2)c1	?	?	.	?	21µM*
SMILES	Rab9 promoter act	ELG1 genotoxic	SMN2 splice enh	NPC1 promoter act	FLuc counter
O=C(c1ccccc1Cl)N1CCN(S(=O)(=O)N2CCCCC2)CC1	-3%	-2%	.	-6%	0%
C=CCOc1ccc2nc(NC(=O)OC)[nH]c2c1	-2%	9.2µM*	11µM*	7%	?
O=[N+]([O-])c1ccc(Nc2ccc(F)cc2)nc1	-3%	3%	-6%	0%	2%
O=C(NCC1CCCO1)C1CCCN(S(=O)(=O)c2ccc(Br)cc2)C1 (stereo not given)	4%	5%	.	-2%	2%
COc1cc(/C=C/C(=O)c2ccc(NS(=O)(=O)c3ccc(C)cc3)cc2)cc(OC)c1O	-5%	-9%	-100%	-4%	-3%
CCOc1ccc(CNC(=O)c2ccc3c(c2)N(CC)CCS3)cc1	5%	0%	?	0%	0%
CC12CCC(C1)C(C)(C)C2NS(=O)(=O)c1ccc(F)cc1 (stereo not given)	-4%	-5%	.	1%	.
Cc1ccc(-c2nc(C#N)c(N3CCCCC3)o2)cc1	?	-3%	-5%	?	?
Cc1ccccc1C(=O)Nc1ccc(C(=O)N/N=C/c2ccc(O)cc2)cc1	-5%	-4%	.	-1%	?
N#C/C(=C\c1ccc(-c2ccc(Cl)c(C(=O)O)c2)o1)c1nc2ccccc2[nH]1	15%	.	2%	8%	6µM*
CC(C)Cc1nnc(NC(=O)c2cc3c(s2)CCC3)s1	3.2µM*	17%	.	3.5µM*	?
COc1cc(/C=C2\SC(=S)N(CCC(=O)NC3CCCC3)C2=O)cc(OC)c1OC	-8%	-4%	.	-9%	1%
COc1ccc(-c2cc(C(=O)N3CCN(C(c4ccccc4)c4ccccc4)CC3)no2)cc1	-1%	-10%	-30%	-7%	-2%
O=c1[nH]c(/C=C/c2ccccc2F)nc2ccccc12	0.25µM*	12µM*	.	?	0.76µM*
Cc1ccc(C)c(OCc2cc(C(=O)N3CCN(c4ccccc4)CC3)no2)c1	4µM*	30%	.	2.8µM*	19µM*
Cc1cc(C(=O)NCCC2=CCCCC2)c(C)o1	10µM*	?	11µM*	1µM*	?
COc1cc(C(C)=O)ccc1OCC(=O)Nc1ccc(C)c(S(=O)(=O)N2CCCCCC2)c1	-26%	-5%	.	-15%	1%
CCN(CC)CCN(Cc1cc2cc(C)c(C)cc2[nH]c1=O)C(=S)NCc1ccco1	-4%	0%	.	0%	24µM*
C/C(=N\OCC(=O)Nc1ccc2c(c1)OCCO2)c1ccc2c(c1)OCCO2	5%	1%	.	2%	19µM*
Cc1cc(C)n(-c2ccc(C(=O)NC3=NCCS3)cc2)n1	3.2µM*	?	?	?	15µM*
Cc1cccc(/N=C/c2nc(-c3ccccc3Br)oc2O)n1	-2%	2%	-22%	-1%	7.6µM*
CN(C)c1ccc(C2C3CCCc4ccccc4C3=NN2C)cc1 (stereo not given)	3.2µM*	9%	.	?	19µM*
Cc1cccc(NC(=O)c2ccc3c(c2)OCCO3)c1C	3.2µM*	?	.	-45%	15µM*
C/C(=N\N=C(/N)c1nonc1N)c1ccc2c(c1)OCO2	0.89µM*	?	.	0.63µM*	2.7µM*
CCn1c(SCC(N)=O)nnc1C(C)C	2%	-4%	-15%	-3%	-1%
O=C(COC(=O)c1ccccc1F)Nc1ccc2c(c1)OCCO2	-4%	5%	.	1%	0.48µM*
CCOC(=O)Cc1nnc(NC(=O)c2ccccc2OCC)s1	-5%	-1%	-5%	-4%	-2%
O=C(CCn1[nH]c(=O)c2ccccc2c1=O)NCCO	.	.	0%	.	-1%
CC(C)OCCCn1c(SCC(=O)Nc2ccccc2C(F)(F)F)nc2nccnc2c1=O	-12%	-3%	.	0%	1%
Oc1ccc2ccccc2c1CNc1ccc(Br)cc1	-5%	3%	.	-3%	-7%
